# About 83,000 compounds went through this panel and 20% of them were active in at least one assay; those are over-represented in the sample as a whole.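 Each cell line was grown in a 96-well plate and treated with one concentration of compound for 48 hours. Values below 10 were considered active.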 Values without a mark were called inactive. Calls of active or inactive are those of the source.
# Tested on: MDA-MB-468 breast
# Assay: NCI-60 one-dose screen, 48 h (100 = growth as untreated, 0 = no growth, -100 = all killed)
# Settings: 10 µM unless noted
row,Compound,growth
1,Cc1ccc2[nH]c(=S)n(-c3ccc(S(=O)(=O)Nc4ccc(Cl)nn4)cc3)c(=O)c2c1,107%
2,CCCCCCCN(CCCCCCC)C(=N)c1ccc(OC)c2ccccc12,-85% (active)
3,COc1ccc(C2=C/C(=C\c3ccccc3O)C(=O)N2Cc2ccccc2)cc1,53.7%
4,Cc1[nH]c(C(=O)Nc2ccccc2OCc2cccc(C(=O)N3CCC[C@@H](N)C3)c2)c(Cl)c1Cl,-74% (active)
5,C=C(CNCCc1ccc(O)cc1)[C@@H]1CC[C@]2(CO)CC[C@]3(C)[C@H](CC[C@@H]4[C@@]5(C)CCC(NCCc6ccc(O)cc6)C(C)(C)[C@@H]5CC[C@]43C)[C@@H]12 (stereo not given in full),-74.6% (active)
6,CC(COC(=O)c1ccccc1)N1CC2CCC(C1)O2 (stereo not given),103%
7,COc1ccc(C(=O)C2C(C#N)C(C#N)C3C=Cc4ccccc4N32)cc1 (stereo not given),16.5%
8,CCCCCCCCC(C)OC(=O)c1nn(C(C)=O)c2ccccc12 (stereo not given),96.8%
9,O=S(=O)(NCCCNc1nccc(-c2c(-c3ccc(F)c(O)c3)nc3occn23)n1)c1ccc(Cl)cc1,62.2%
10,Cn1c(=O)c2[nH]c(N/N=C/c3ccccc3Br)nc2n(C)c1=O,115%
11,Nc1nc(-c2cccc([N+](=O)[O-])c2)c(N=Nc2cccc(Cl)c2)s1,11.5%
12,Cn1cc(C=O)c2ccccc21,100%
13,COc1ccc2c(c1)C(=O)c1c-2c(=O)n(CCCCCCC(=O)NO)c2ccccc12,6.84% (active)
14,COc1cccc(C(=O)Nc2cccc(C#Cc3cccc4[nH]nc(N)c34)c2)c1,24.5%
15,O=C(COc1cccc(/C=C2\Cc3ccc(Cl)cc3C2=O)c1)Nc1nccs1,21.9%
16,C[Si](C)(C)Cc1ccccc1,104%
17,CCOC(=O)C(=Cc1ccccc1[N+](=O)[O-])C(=O)OCC,34.3%
18,CCOC(=O)c1[nH]c2cc(Cl)ccc2c1[C@@H](C(=O)NC(C)(C)C)N(CC)C(=O)CCCCC#Cc1cccc2c1CN(C1CCC(=O)NC1=O)C2=O (stereo not given in full),-14.3% (active)
19,O=C1OCC2=C1C(c1cccc(F)c1)c1cc3c(cc1N2CCO)OCO3 (stereo not given),8.27% (active)
20,COC(=O)c1cc2cc(-c3ccc(OC)cc3)cnc2[nH]1,17.4%

row,Compound,growth
1,CCN(CC)Cc1cc(Nc2cc(C(F)(F)F)c(C#N)c3nc4ccccc4n23)ccc1O,-0.969% (active)
2,Nc1ccc2c(c1)Cc1cc(N)c(N)cc1-2,76.6%
3,CCOC(=O)CNC,101%
4,C=CCNC(=S)NNc1ccc([N+](=O)[O-])cn1,98.7%
5,CN1C(=O)N(C)C2C1NN=c1s/c(=C\c3ccc(Cl)cc3Cl)c(=O)n12 (stereo not given),27.4%
6,c1ccc([P+](CCC[P+](c2ccccc2)(c2ccccc2)c2ccccc2)(c2ccccc2)c2ccccc2)cc1,23.7%
7,O=c1cc(-c2ccccc2)[nH]n1-c1nc2ccccc2[nH]1,66.2%
8,CC1CCc2c(C(=O)Nc3ncc(Cc4cccc([N+](=O)[O-])c4)s3)csc2C1 (stereo not given),12.3%
9,Cc1ccc(F)cc1NC(=O)c1cc(Cl)ccc1Nc1ccccc1,61.8%
10,CCCC[N+](C)(N)CCCC,106%
11,C=C1SC(=Nc2ccccc2Cl)N(C(=O)c2sc3ccccc3c2Cl)C1(C)C,50%
12,COc1cc(C)c2sc3ccccc3c(=O)c2c1NCCN(C)C,49%
13,O=C(NNc1nc2cc(F)cc(F)c2n2cccc12)c1cccnn1,-21% (active)
14,COc1ccc(-c2csc(NC(=O)N3CCN(c4cc5c(cc4F)c(=O)c(C(=O)O)cn5C4CC4)CC3)n2)cc1,-2.96% (active)
15,O=C1c2ccccc2C(=O)c2c1ccc1[nH]c(-c3cccs3)nc21,99.6%
16,N=C(N)c1ccc(-c2cc(Cl)cc(Cl)c2)cn1,78.7%
17,C=CCn1c(SCC(=O)Nc2ccc(C(=O)/C=C/c3ccc(Cl)cc3)cc2)nnc1-c1c[nH]c2ccccc12,62.2%
18,COc1ccc2c(c1)/C(=C\c1sc(=S)[nH]c1O)C(C(=O)O)=N2,98.2%
19,C/C(=N/NC(N)=S)c1ccc(Nc2nc(SCC(C)C)nc(-c3ccc(F)cc3)c2C#N)cc1,-19.4% (active)
20,CCCCCCCCCCCC[n+]1ccccc1,-23.6% (active)

# Source: PubChem BioAssay (NCI)
